Results as given in PubChem BioAssay (NCATS).
Results filed as inconclusive are left out. A call without a number means that no potency is given here. Activity calls are given as the source filed them. Calls come from the whole dose curve; as a rule, active = well fitted inhibition curve with a large enough effect; inconclusive = small, poorly fitted or top-dose-only effect; inactive = no such curve, though single readings can be large or run the other way.
Potency is the fitted concentration of half-maximal effect.

Assay: qHTS Screen of the MIPE 4.0 Collection Against Ewings Sarcoma (RDES) (AID 1259252); note: nearly all actives have a fitted effect of over 35% in size
Settings: RD-ES Ewing sarcoma viability, CellTiter-Glo, 48 h; series mostly up to 45.8 µM
Excerpt: There is a large unmet medical need for treatments for Ewing sarcoma, a pediatric sarcoma. We sought to identify compounds that inhibited Ewing sarcoma cells in vitro with the goal to then test promising drugs in two drug combinations in vitro to look for synergistic drug combinations. Promising combinations would then proceed to additional validation, including in vivo testing.
Using the NCATS developed oncology compound library called the Mechanism of Interrogation Plate (MIPE), four Ewing sarcoma cell lines were evaluated (TC32, TC71, RDES, EW8). Compounds, in a 12-point titration series, were incubated with cells for 48 hours and the read out was cell viability (CellTiter-Glo from Promega). These initial experiments were used to select appropriate concentrations of each single agent for subsequent two-drug matrix combinations such that the concentrations in the matrices would span both activity and non-activity.
Cells, in the log phase of growth, were seeded in 5 uL of RPMI plus 5% FBS, […] L-glutamine, 100 U/ml penicillin and 100 ug/ml streptomycin into 1536-well solid-bottom white tissue culture treated Greiner Bio One Plates (789173-F) using a MultiDrop Combi (Thermofisher Scientific) dispenser and a small sterile cassette. One column was media alone to be used as a :"no cells" control. The plates were then covered with sterilized stainless steel gasketed lids from Kalypsys. After allowing cells to attach for 4 hours, 23 nL of test compound or control (negative control DMSO and positive control 9.2 uM Bortezomib-final) were added from a 1536-well polypropylene compound source plate to each well using a 1536 head pin tool from Kalypsys. Cells were then incubated for 48 hours at 37C, 95% relative humidity and 5% CO2. After 48 hours, plates were removed from the incubator and 3 uL of CellTiter-Glo (Promega) was added using an Aurora Flying Reagent Dispenser Bioraptor. Plates were incubated at room temperature for 10 minutes prior to reading the luminescence on the Viewlux (PerkinElmer). The relative luciferase units are used to calculate the percent activity using the activity of DMSO in the cells and no cells columns for normalization of no inhibition and full inhibition respectively.
For `COc1ccc2[nH]cc(CCNC(C)=O)c2c1`, the Potency was 1.18 µM (active).
For `Clc1ccc2nsnc2c1NC1=NCCN1`, the Potency was “inactive”.
In the case of `Clc1ccc2c(c1)C(N1CCNCC1)=Nc1ccccc1O2`, the Potency is reported as 10.5 µM (active).
With `CCOC(=O)C(C)(C)Oc1ccc(Cl)cc1` the Potency was “inactive”.
In the case of `CC(C)(C)C(=O)Oc1ccc(S(=O)(=O)Nc2ccccc2C(=O)NCC(=O)O)cc1`, the Potency is reported as “inactive”.
For `NCCS(=O)(=O)O`, the Potency was “inactive”.
In the case of `CCC1(C)CC(=O)NC1=O` (stereo not given), the Potency is reported as “inactive”.
For `COc1cc2nc(N3CCN(C(=O)C4COc5ccccc5O4)CC3)nc(N)c2cc1OC` (stereo not given), the Potency was “inactive”.
With `COc1ccc(CCN(C)CCCC(C#N)(c2ccc(OC)c(OC)c2)C(C)C)cc1OC` (stereo not given) the Potency was “inactive”.
For `NC(=O)OCC(COC(N)=O)c1ccccc1`, the Potency was “inactive”.
For `CN(C)CCCN1c2ccccc2CCc2ccc(Cl)cc21`, the Potency was 0.662 µM (active).
In the case of `CC(C)NCC(O)COc1ccc(CCOCC2CC2)cc1` (stereo not given), the Potency is reported as “inactive”.
In the case of `O=C(Nc1ccc([N+](=O)[O-])cc1Cl)c1cc(Cl)ccc1O`, the Potency is reported as 16.6 µM (active).
For `Cn1ccc2cc3c(cc21)CCN3C(=O)Nc1cccnc1`, the Potency was 16.6 µM (active).
In the case of `COc1nc(C)nc(Cl)c1NC1=NCCN1`, the Potency is reported as “inactive”.
In the case of `O=c1c(O)c(-c2ccc(O)c(O)c2)oc2cc(O)cc(O)c12`, the Potency is reported as 10.5 µM (active).
In the case of `CN1CCN2c3ccccc3Cc3ccccc3C2C1` (stereo not given), the Potency is reported as 20.9 µM (active).
With `CN1CCC(=C2c3ccccc3C=Cc3ccccc32)CC1` the Potency was 9.35 µM (active).
In the case of `CS(=O)(=O)CCNCc1ccc(-c2ccc3ncnc(Nc4ccc(OCc5cccc(F)c5)c(Cl)c4)c3c2)o1`, the Potency is reported as 0.59 µM (active).
With `CN(C)C(=N)N=C(N)N` the Potency was “inactive”.
In the case of `CC(=O)OCC(CCn1cnc2cnc(N)nc21)COC(C)=O`, the Potency is reported as “inactive”.
With `CC[N+](CC)(CC)CCOc1cccc(OCC[N+](CC)(CC)CC)c1OCC[N+](CC)(CC)CC` the Potency was “inactive”.
With `CN(C)c1nc(N(C)C)nc(N(C)C)n1` the Potency was “inactive”.
In the case of `Nc1c2c(nc3ccccc13)CCCC2`, the Potency is reported as 26.4 µM (active).
For `Fc1ccc([C@@H]2CCNC[C@H]2COc2ccc3c(c2)OCO3)cc1`, the Potency was “inactive”.
With `O=c1c(-c2ccc(O)cc2)coc2cc(O)cc(O)c12` the Potency was 18.7 µM (active).
In the case of `CCOC(=O)c1ncn2c1CN(C)C(=O)c1cc(F)ccc1-2`, the Potency is reported as “inactive”.
In the case of `Cc1cc(C(C)(C)C)cc(C)c1CC1=NCCN1`, the Potency is reported as “inactive”.
In the case of `CC(C)(Oc1ccc(C2CC2(Cl)Cl)cc1)C(=O)O` (stereo not given), the Potency is reported as 8.55 µM (active).
For `Cn1c(=O)c2c(ncn2C)n(C)c1=O`, the Potency was “inactive”.
In the case of `CC(C(=O)O)c1cccc(C(=O)c2ccccc2)c1` (stereo not given), the Potency is reported as 7.43 µM (active).
For `CC#C[C@]1(O)CC[C@H]2[C@@H]3CCC4=CC(=O)CCC4=C3[C@@H](c3ccc(N(C)C)cc3)C[C@@]21C`, the Potency was 0.187 µM (active).
For `COc1cc2c(c(OC)c1OC)-c1ccc(OC)c(=O)cc1[C@@H](NC(C)=O)CC2`, the Potency was “inactive”.
With `CN1CCC(=C2c3ccccc3CC(=O)c3sccc32)CC1` the Potency was 11.8 µM (active).
For `N[C@@H](Cc1c[nH]c2ccc(O)cc12)C(=O)O`, the Potency was “inactive”.
In the case of `CN1CCN(C2=Nc3cc(Cl)ccc3Nc3ccccc32)CC1`, the Potency is reported as “inactive”.
With `O=c1[nH]cc(F)c(=O)[nH]1` the Potency was 5.26 µM (active).
For `CN(Cc1cnc2nc(N)nc(N)c2n1)c1ccc(C(=O)N[C@@H](CCC(=O)O)C(=O)O)cc1`, the Potency was 0.0332 µM (active).
With `CCc1cccc2c3c([nH]c12)C(CC)(CC(=O)O)OCC3` (stereo not given) the Potency was “inactive”.
In the case of `COC(=O)Nc1nc2ccc(C(=O)c3cccs3)cc2[nH]1`, the Potency is reported as 0.0037 µM (active).
